In PubChem BioAssay (NCATS):

Molecular target: Nicotinamide N-methyltransferase (Homo sapiens) (UniProt P40261)
Test: Confirmatory Screen for Target Class Profiling of Small Molecule Inhibitors of Methyltransferases (AID 1745852)
Conditions: MTase-Glo luminescence, SAH detection, recombinant enzyme; measured here: NNMT max response; stronger effect = lower value

Sequence of Nicotinamide N-methyltransferase (Homo sapiens) (P40261 whole entry, looked up): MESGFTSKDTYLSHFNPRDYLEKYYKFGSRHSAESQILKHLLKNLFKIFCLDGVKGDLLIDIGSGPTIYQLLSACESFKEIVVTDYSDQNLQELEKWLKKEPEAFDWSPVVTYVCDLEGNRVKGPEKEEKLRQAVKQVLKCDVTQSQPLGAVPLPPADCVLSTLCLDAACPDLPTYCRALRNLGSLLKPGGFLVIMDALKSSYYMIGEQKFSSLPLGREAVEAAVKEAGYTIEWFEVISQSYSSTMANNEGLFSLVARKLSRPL

SMILES | activity
Cn1nccc1-c1cc2c(cn1)CN(Cc1ccncc1)CCN2 | -4.82%
O=C(OCc1ccccc1)N1CCOCC12CCN(Cc1c[nH]c3ccccc13)CC2 | 5.55%
COCc1nc2nc(-c3ccccc3)c(-c3ccc(O)c(F)c3)cc2n1C | -53%
COC(=O)C(Cc1c[nH]c2ccccc12)NC(=O)c1ccccc1Br (stereo not given) | -4.76%
COc1cncc(Nc2ncc(-c3ccccc3OC)c3c2OCC3)c1 | -19.7%
CCCn1c(=O)c2ccccc2n2c(=O)n(CC(=O)c3cc(C)ccc3C)nc12 | -36.8%
CC(C)c1ccc(NC(=O)Cn2c(=O)oc3cc(S(=O)(=O)NCc4ccccc4)ccc32)cc1 | -3.77%
O=C(N[C@H](C1CCNCC1)C1CC(O)C1)c1ccc2nccnc2c1 (stereo not given in full) | 10.8%
COc1ncccc1-c1nccn2c(C3CN(Cc4ccccc4O)C3)ncc12 | 7.78%
CCc1ccc(N2C(=O)c3cc4sccc4n3CC2(C)C(=O)NC2CCCCCC2)cc1 (stereo not given) | -5.2%
COc1cc(F)ccc1-c1cc(-c2ccc(=O)[nH]c2)c2cncn2c1 | -11%
CC(CNC(=O)CCc1nnc2n(Cc3ccc(F)cc3)c(=O)c3ccccc3n12)c1ccccc1 (stereo not given) | -44.2%
O=c1c2ccccc2n2c(-c3ccc(F)c(F)c3)nnc2n1Cc1ccccc1Cl | -2.95%
Cn1c(C(=O)NCCN2CCCCC2)cc2c1CCN(Cc1cccc(F)c1)C2 | 7.53%
Cc1ccc(S(=O)(=O)c2nnn3c2nc(N2CCC(N4CCCCC4)CC2)c2ccccc23)cc1C | -9.07%
COCCn1ccc2c(C3=CCOCC3)nc(-c3cccc4[nH]ccc34)cc21 | -12.7%
O=C(NCc1ccc(Cl)cc1)c1ccc2c(=O)nc3c(-c4ccccc4F)n[nH]n3c2c1 | -14.9%
O=C(NCc1ccc2c(c1)OCO2)c1sc(=S)n2c1[nH]c(=O)c1ccccc12 | -20.7%
O=C(NCCc1ccc(Cl)cc1)c1ccc2c(=O)[nH]c3c(C(=O)NCC4CCCO4)sc(=S)n3c2c1 (stereo not given) | -49.4%
O=C(CCc1nnc2n(Cc3ccc(Cl)cc3)c(=O)c3ccccc3n12)NCCN1CCCC1 | -12.3%

SMILES | activity
c1ccc(CO[C@H]2COCCN(c3nc4ccccc4o3)C2)cc1 | -5.26%
CCOC(=O)CC1(NC(=O)N2CCn3cccc3C2Cc2ccccc2)CCCCC1 (stereo not given) | -6.48%
COc1cccc(NC(=O)Cn2c(=O)oc3cc(S(=O)(=O)N4CCCC4)ccc32)c1 | 4.37%
CCCC1=Nc2cc(C(=O)NCCCN3CCCCC3CC)ccc2Sc2ccc(C)cc21 (stereo not given) | -7.02%
Cc1ccc(Cn2c(=O)c3ccccc3n3c(CCC(=O)NCCCN4CCN(C)CC4)nnc23)cc1 | -12.5%
Cc1ccc(NS(=O)(=O)c2ccc3[nH]c(=O)[nH]c3c2)cc1F | -16.3%
O=C(CCc1nnc2n(Cc3ccccc3Cl)c(=O)c3ccccc3n12)N1CCC(N2CCCCC2)CC1 | -1.92%
COc1ccccc1-c1[nH]nc2ncc(C(=O)N3CCN(Cc4ccccc4)CC3)nc12 | -37.2%
Cc1cnc(C2CC2)n1C1CCN(S(=O)(=O)c2ccc3c(c2)OCCO3)CC1 | -30.4%
O=C(CCc1nnc2n(CCc3ccccc3)c(=O)c3ccccc3n12)N1CCN(c2ccccc2)CC1 | -41%
CCNc1ncc(CN2CCN(c3ccncc3)CC2)cn1 | -0.695%
O=C1COc2ccc(-c3cccc(O)c3)nc2CN1Cc1ccc(C(F)(F)F)cc1 | -22.9%
Cc1cccc(-c2nnc3n(CCc4ccccc4)c(=O)c4ccccc4n23)c1 | -11.5%
Cc1noc(C)c1-c1cc2c(cc(C)n2CCN(C)C)c(Nc2ccncn2)n1 | -15.3%
CCCn1c(=O)c2cc(F)ccc2n2c(SCc3c(F)cccc3Cl)nnc12 | -24.8%
CN(C)c1nc2c(c(N3C[C@@H](CN4CCCC4)[C@@H](CO)C3)n1)CCCC2 | 3.39%
O=C(CCc1nnc2n(Cc3ccc(F)cc3)c(=O)c3ccccc3n12)NCCN1CCCC1 | -16.1%
Cc1ccc(C(=O)O)c2c1N[C@@H](c1ccc(Cl)cc1)[C@H]1CC=C[C@@H]21 | 0.978%
CCN(CC)CCNC(=O)CCc1nnc2n(CCc3ccccc3)c(=O)c3ccccc3n12 | -10.6%
COc1ccc(OC)c(CN2CCNc3cc(-c4ccnc(C)c4)ncc3C2)c1 | -5.07%

Molecular target: Phenylethanolamine N-methyltransferase (Homo sapiens) (UniProt P11086)
Test: as above
Conditions: MTase-Glo luminescence, SAH detection, recombinant enzyme; measured here: PNMT max response; stronger effect = lower value

Sequence of Phenylethanolamine N-methyltransferase (Homo sapiens) (P11086 whole entry, looked up): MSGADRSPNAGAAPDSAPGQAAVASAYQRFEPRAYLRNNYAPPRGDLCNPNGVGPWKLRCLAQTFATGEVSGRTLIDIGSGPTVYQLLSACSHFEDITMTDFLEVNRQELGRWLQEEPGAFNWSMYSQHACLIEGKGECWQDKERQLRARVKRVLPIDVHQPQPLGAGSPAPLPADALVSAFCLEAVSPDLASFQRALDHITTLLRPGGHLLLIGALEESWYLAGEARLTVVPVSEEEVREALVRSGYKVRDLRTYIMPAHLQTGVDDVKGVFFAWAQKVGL

SMILES | activity
Cn1nccc1-c1cc2c(cn1)CN(Cc1ccncc1)CCN2 | 0.453%
O=C(OCc1ccccc1)N1CCOCC12CCN(Cc1c[nH]c3ccccc13)CC2 | 1.46%
COCc1nc2nc(-c3ccccc3)c(-c3ccc(O)c(F)c3)cc2n1C | -59.9%
COC(=O)C(Cc1c[nH]c2ccccc12)NC(=O)c1ccccc1Br (stereo not given) | -7.16%
COc1cncc(Nc2ncc(-c3ccccc3OC)c3c2OCC3)c1 | 0.675%
CCCn1c(=O)c2ccccc2n2c(=O)n(CC(=O)c3cc(C)ccc3C)nc12 | -0.0841%
CC(C)c1ccc(NC(=O)Cn2c(=O)oc3cc(S(=O)(=O)NCc4ccccc4)ccc32)cc1 | 0%
O=C(N[C@H](C1CCNCC1)C1CC(O)C1)c1ccc2nccnc2c1 (stereo not given in full) | 3.61%
COc1ncccc1-c1nccn2c(C3CN(Cc4ccccc4O)C3)ncc12 | 3.8%
CCc1ccc(N2C(=O)c3cc4sccc4n3CC2(C)C(=O)NC2CCCCCC2)cc1 (stereo not given) | -7.25%
COc1cc(F)ccc1-c1cc(-c2ccc(=O)[nH]c2)c2cncn2c1 | -5.79%
CC(CNC(=O)CCc1nnc2n(Cc3ccc(F)cc3)c(=O)c3ccccc3n12)c1ccccc1 (stereo not given) | -0.739%
O=c1c2ccccc2n2c(-c3ccc(F)c(F)c3)nnc2n1Cc1ccccc1Cl | -3.63%
Cn1c(C(=O)NCCN2CCCCC2)cc2c1CCN(Cc1cccc(F)c1)C2 | 7.04%
Cc1ccc(S(=O)(=O)c2nnn3c2nc(N2CCC(N4CCCCC4)CC2)c2ccccc23)cc1C | -3.83%
COCCn1ccc2c(C3=CCOCC3)nc(-c3cccc4[nH]ccc34)cc21 | -36.9%
O=C(NCc1ccc(Cl)cc1)c1ccc2c(=O)nc3c(-c4ccccc4F)n[nH]n3c2c1 | -19.4%
O=C(NCc1ccc2c(c1)OCO2)c1sc(=S)n2c1[nH]c(=O)c1ccccc12 | -48.8%
O=C(NCCc1ccc(Cl)cc1)c1ccc2c(=O)[nH]c3c(C(=O)NCC4CCCO4)sc(=S)n3c2c1 (stereo not given) | -36.4%
O=C(CCc1nnc2n(Cc3ccc(Cl)cc3)c(=O)c3ccccc3n12)NCCN1CCCC1 | 0%

SMILES | activity
c1ccc(CO[C@H]2COCCN(c3nc4ccccc4o3)C2)cc1 | -0.271%
CCOC(=O)CC1(NC(=O)N2CCn3cccc3C2Cc2ccccc2)CCCCC1 (stereo not given) | -4.39%
COc1cccc(NC(=O)Cn2c(=O)oc3cc(S(=O)(=O)N4CCCC4)ccc32)c1 | -58.7%
CCCC1=Nc2cc(C(=O)NCCCN3CCCCC3CC)ccc2Sc2ccc(C)cc21 (stereo not given) | 1.37%
Cc1ccc(Cn2c(=O)c3ccccc3n3c(CCC(=O)NCCCN4CCN(C)CC4)nnc23)cc1 | 3.42%
Cc1ccc(NS(=O)(=O)c2ccc3[nH]c(=O)[nH]c3c2)cc1F | -45.9%
O=C(CCc1nnc2n(Cc3ccccc3Cl)c(=O)c3ccccc3n12)N1CCC(N2CCCCC2)CC1 | 0%
COc1ccccc1-c1[nH]nc2ncc(C(=O)N3CCN(Cc4ccccc4)CC3)nc12 | -61.8%
Cc1cnc(C2CC2)n1C1CCN(S(=O)(=O)c2ccc3c(c2)OCCO3)CC1 | -0.889%
O=C(CCc1nnc2n(CCc3ccccc3)c(=O)c3ccccc3n12)N1CCN(c2ccccc2)CC1 | 0.144%
CCNc1ncc(CN2CCN(c3ccncc3)CC2)cn1 | 1.91%
O=C1COc2ccc(-c3cccc(O)c3)nc2CN1Cc1ccc(C(F)(F)F)cc1 | -51.9%
Cc1cccc(-c2nnc3n(CCc4ccccc4)c(=O)c4ccccc4n23)c1 | -10%
Cc1noc(C)c1-c1cc2c(cc(C)n2CCN(C)C)c(Nc2ccncn2)n1 | -28.6%
CCCn1c(=O)c2cc(F)ccc2n2c(SCc3c(F)cccc3Cl)nnc12 | 0.382%
CN(C)c1nc2c(c(N3C[C@@H](CN4CCCC4)[C@@H](CO)C3)n1)CCCC2 | 3.79%
O=C(CCc1nnc2n(Cc3ccc(F)cc3)c(=O)c3ccccc3n12)NCCN1CCCC1 | 2.1%
Cc1ccc(C(=O)O)c2c1N[C@@H](c1ccc(Cl)cc1)[C@H]1CC=C[C@@H]21 | 2.78%
CCN(CC)CCNC(=O)CCc1nnc2n(CCc3ccccc3)c(=O)c3ccccc3n12 | 3.34%
COc1ccc(OC)c(CN2CCNc3cc(-c4ccnc(C)c4)ncc3C2)c1 | 4.8%
